# Assay outcomes from PubChem BioAssay.
# USP30 block – inhibitors of human USP30 deubiquitinase; Q70CQ3; purified USP30, Ub-rhodamine cleavage fluorescence; inhibition, % at 25 µM; 47,000 tested, 5.3% active; AID 1645860
# USP28 inh – human USP28 deubiquitinase inhibition. inhibition, % at 25 µM. purified USP28, Ub-rhodamine cleavage fluorescence, 30 min. AID 1645857. Q96RU2. 47,000 tested, 3% active
# Target sequence (Q96RU2 whole entry, looked up): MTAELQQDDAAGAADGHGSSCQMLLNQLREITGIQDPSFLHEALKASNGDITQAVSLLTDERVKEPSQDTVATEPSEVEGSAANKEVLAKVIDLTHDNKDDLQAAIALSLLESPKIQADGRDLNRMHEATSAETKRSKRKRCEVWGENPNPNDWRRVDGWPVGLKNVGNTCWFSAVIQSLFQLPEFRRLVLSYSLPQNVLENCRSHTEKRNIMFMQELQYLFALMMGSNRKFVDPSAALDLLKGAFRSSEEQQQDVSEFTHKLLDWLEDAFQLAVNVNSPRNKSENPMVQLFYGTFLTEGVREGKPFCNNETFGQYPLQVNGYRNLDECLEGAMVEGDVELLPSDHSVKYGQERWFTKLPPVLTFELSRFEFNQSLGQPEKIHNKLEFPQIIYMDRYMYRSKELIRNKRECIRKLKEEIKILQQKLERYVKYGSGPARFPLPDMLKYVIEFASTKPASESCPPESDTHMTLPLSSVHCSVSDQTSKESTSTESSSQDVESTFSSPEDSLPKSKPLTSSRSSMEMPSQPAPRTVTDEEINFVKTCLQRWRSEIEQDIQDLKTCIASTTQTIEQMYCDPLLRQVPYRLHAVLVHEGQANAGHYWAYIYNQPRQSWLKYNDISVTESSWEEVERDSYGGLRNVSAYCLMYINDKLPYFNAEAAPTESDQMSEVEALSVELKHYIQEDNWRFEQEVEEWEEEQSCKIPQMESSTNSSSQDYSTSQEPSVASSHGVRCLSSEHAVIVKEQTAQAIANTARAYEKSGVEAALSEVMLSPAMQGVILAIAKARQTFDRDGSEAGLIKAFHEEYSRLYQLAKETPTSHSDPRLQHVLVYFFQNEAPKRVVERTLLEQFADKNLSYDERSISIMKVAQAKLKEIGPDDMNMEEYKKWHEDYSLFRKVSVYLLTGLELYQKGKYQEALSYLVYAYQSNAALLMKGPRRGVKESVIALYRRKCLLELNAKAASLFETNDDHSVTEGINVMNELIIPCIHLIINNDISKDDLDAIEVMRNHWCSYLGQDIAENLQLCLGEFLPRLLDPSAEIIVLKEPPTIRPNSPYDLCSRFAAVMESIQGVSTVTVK
# USP17 block – inhibitors of human USP17 deubiquitinase; A8MUK1; purified USP17, Ub-rhodamine cleavage fluorescence, 3 h; inhibition, % at 50 µM; 47,000 tested, 6.5% active; AID 1645855
# USP8 block – inhibitors of human USP8 deubiquitinase; purified USP8, Ub-rhodamine cleavage fluorescence, 30 min; inhibition, % at 20 µM; 47,000 tested, 4.2% active
# * marks the source's active call; other numbers are inactive results; . = no result given. Shown are actives, neighbours in structure and some others; about 13% of the full set was active somewhere. No stated cut-off is given here; in the data, active means inhibition above about 30%; inactive means the rest.
SMILES,USP30 block,USP28 inh,USP17 block,USP8 block
CCNc1nc(N2CCOCC2)nc(-n2cnc(SCCOc3ccccc3C)n2)n1,9,-1,20,4
COc1ccc(NC(=O)CSc2nnc(-c3ccc(F)cc3)c3ccccc23)c(OC)c1,-9,39*,12,7
O=C(c1ccc(N2CCc3ccccc32)s1)N1CCC(N2CCCCC2)CC1,1,35*,46*,20
Cc1ccc(-c2cn3cccnc3n2)cc1NC(=O)C(C)Oc1ccccc1 (configuration not stated),13,-5,9,-10
O=C(c1ccc(Cl)cc1)N1CCSC1COc1ccc([N+](=O)[O-])cc1 (configuration not stated),29,19,2,-67
COc1ccc(-c2ocnc2C(=O)Nc2ccccc2F)cc1OC,81*,27,76*,26
C=C[C@]1(C)CC[C@]2(C)[C@@H](C1)[C@@H](O)C[C@H]1[C@]3(C)CCC[C@@]12OC3=O,-11,-7,-39,0
N#Cc1c(SCCO)nc(N2CCCC2)c2c1CCCC2,4,62*,7,7
COc1cc(O)c2c(c1)C1=CC(=O)C(O)=C[C@]1(C)OC2=O,48*,36*,46*,14
CCc1nnc2c(NC(=O)Cc3ccc(OC)c(Cl)c3)cccn12,-33,47*,-6,1
CC1=C[C@H]2[C@H](C(C)C)CC[C@@](C)(O)[C@H]2CC1=O,-6,-6,-7,0
O=C(NCc1cn(-c2ccccc2)nc1-c1ccccc1)c1cccc(F)c1,3,9,24,-10
COc1cc(CNC(=O)c2nc3n(n2)-c2ccccc2S(=O)(=O)N3)cc(OC)c1OC,2,1,-1,-24
COC(=O)CCCNC(=O)C1c2ccccc2C(=O)N(Cc2ccccc2)C12CCCC2 (configuration not stated),-33,-11,19,45*
O=C(Cn1c(=O)n(Cc2ccc3c(c2)OCO3)c(=O)c2ccccc21)N1CCCc2ccccc21,-19,-16,-14,-9
CCC(=O)Nc1nc2cc(NC(=O)Nc3cc(C)cc(C)c3)ccc2s1,48*,26,19,60*
O=C1NC(Cc2ccccc2)(c2ccccc2)C(=O)N1Cc1nnc(-c2ccc(Cl)cc2)o1 (configuration not stated),12,-1,0,-32
O=C(NCc1ccccc1Cl)c1nc(-c2ccc3[nH]ccc3c2)no1,47*,18,49*,19
O=C(Oc1ccc(-n2cnnn2)cc1)c1ccccc1Br,0,2,33*,45*
O=c1c2cc([N+](=O)[O-])ccc2nc(CN2CCN(c3ccccn3)CC2)n1-c1ccccc1F,61*,25,22,-44
CCN1C(=O)c2ccccc2S(=O)(=O)c2ccc(C(=O)N(C)Cc3ccccc3)cc21,13,3,0,-4
CCN1C(=O)CCC12CCCN(c1cc(OC)ncn1)CC2 (configuration not stated),-5,-7,-33,-276
CC1CCCCN1S(=O)(=O)c1ccc(C(=O)Nc2ccc(S(N)(=O)=O)cc2)cc1 (configuration not stated),71*,35*,56*,29
COc1cccc(/C=C/c2nc(C#N)c(N3CCN(C(=O)c4ccc(F)cc4)CC3)o2)c1,5,-8,-10,0
CC(C)NC(=O)CNC(=O)c1nc(-c2ccc3cc[nH]c3c2)no1,3,-3,-6,-20
SMILES,USP30 block,USP28 inh,USP17 block,USP8 block
COc1ccc(C2c3c(C)nn(-c4ccccc4)c3N=C3C(=O)Nc4ccccc4N32)cc1 (configuration not stated),-36,-9,-15,-4
Cc1nc(-c2ccccc2)sc1C(=O)/C=C/c1ccccc1[N+](=O)[O-],38*,29,8,23
CCOC(=O)N1CCN(C(=O)c2cn(CC)c3ccc(S(=O)(=O)N4CCc5ccccc5C4)cc3c2=O)CC1,-8,0,19,46*
CCC(=O)Nc1nc2cc(NS(=O)(=O)c3ccc(C)cc3)ccc2s1,-25,-5,-1,3
COc1ccc(NC(=O)c2noc3c2CCCC3)c(OC)c1,0,-4,8,4
O=C(CCc1nnc2n(Cc3ccccc3Cl)c(=O)c3ccccc3n12)NCc1ccccn1,65*,36*,45*,-7
COc1ccc(C(=O)Nc2cccc(N3CCCCC3=O)c2)cc1,8,10,-3,4
COc1ccc(-c2ccc(C#N)c(SCc3cc4c(cc3Cl)OCO4)n2)cc1,-179,-96,43*,2
COc1ccc(-n2ccn3c(CCC(=O)Nc4cccc(C)c4)nnc3c2=O)cc1,11,-11,-5,36*
N#Cc1ccc(-c2ccc(OCC(=O)Nc3ccc4c(c3)CCC4)cc2)cc1,44*,41*,24,36*
O=C(Nc1cnc(N2CCCCCC2)nc1)c1ccc(F)cc1,1,4,-1,11
COc1ccc(-c2cc3c(=O)n(CC(=O)NCCC(C)C)nc(C)n3n2)cc1,25,7,3,2
Cn1cc2c(n1)c(=O)n(Cc1ccc(F)cc1)c(=O)n2CC(=O)Nc1ccccc1F,5,-20,42*,3
Cc1ccc(C(=O)N2CCc3cc(-c4nc(NC(=O)CN5CCCCC5)sc4C)ccc32)cc1,1,16,16,0
Cc1ccc(CNC(=O)Cn2c(=O)c3sccc3n(CC(=O)Nc3ccc4c(c3)OCCO4)c2=O)cc1,.,.,60*,7
CC(C)(C)c1ccc(Cn2nnc3c(=O)[nH]c(C4CCN(S(=O)(=O)c5ccc(S(=O)(=O)NC6CC6)cc5)CC4)nc32)cc1,10,32*,64*,33*
O=C(CSc1ccc2nnc(-c3cccc(F)c3)n2n1)N1CCCc2ccccc21,73*,44*,63*,38*
Cc1nn(-c2ccccc2)c2[nH]c(=O)c(CNCc3ccco3)cc12,.,.,-27,-5
O=C(NC1CCN(Cc2ccccc2)CC1)c1ccc(Cn2c(=O)c3ccccc3n(Cc3ccccc3F)c2=O)cc1,34*,13,16,26
Cc1cccc(C(=O)OCC(=O)Nc2ccc(N3CCOCC3)cc2)c1O,9,4,32*,1
O=C(CN(Cc1ccc(Cl)cc1)S(=O)(=O)c1ccc(Cl)cc1)N1CCOCC1,63*,16,21,18
O=C(Oc1ccc2c(=O)c(Oc3ccccc3Br)coc2c1)c1ccc(F)cc1,-35,-11,-9,1
O=C(Nc1ccc(S(=O)(=O)N2CCCCC2)cc1)c1ccccn1,.,.,75*,1
CCOc1c(C)cc(S(=O)(=O)Nc2ccc3c(c2)N(C(C)=O)CC3)cc1C,.,.,68*,3
CC(C)=CCC/C(C)=C/CC/C(C)=C/Cc1c(C)[nH]c2ccccc2c1=O,0,7,8,2
N#Cc1c(N)nc2c(c1-c1ccccc1)CCc1ccccc1-2,-3,16,-2,9
